Compound activity as filed in PubChem BioAssay.
ERG-DNA inh – blocks human ERG Ets domain binding to DNA; AID 624246; fluorescence polarization, His-ERG Ets domain / labelled DNA; Potency, µM (doses to about 76.9 µM), without a hit: top-dose FP activity, negative = inhibition, hits mostly inhibitors; 0.028% of 370,000 active; active means well fitted inhibition curve with a large enough effect in the polarisation, with a control signal flat; inconclusive means small, poorly fitted or top-dose-only effect, or effect the other way, or a change in a side signal; inactive means no such curve, though single readings can be large or run the other way; the % refers to the polarisation;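 further: polarization taken with two DNA probes labelled with fluorescein and Texas red; potency means the concentration at half of the fitted maximal effect; % of control where 0% means no effect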
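His-tagged ERG Ets domain (1 uM in the protein solution; 300mM KCl, 50mM Tris-HCl, 1mM EDTA, 1mM DTT, pH 7.5) received compound, then a probe mix of 5 nM fluorescein-DNA and 100nM Texas-615-DNA. Fluorescence polarization was read for both dyes.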
Giardia killer – kills Giardia lamblia | activity change, % at 7.66 µM, hits read low | 0.15% of 340,000 active | AID 540267 | Giardia lamblia trophozoite viability; in the data active means activity change below about -80%; inconclusive means between about -30% and that limit;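 further: parasites exposed to compound for two days anaerobically before the ATP read; on the % scale 0 is the no-effect control and ±100 the full control effect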
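Each well holds 100 Giardia trophozoites and compound. After two days (48 hrs) at 37 deg C in anaerobic conditions, ATP is quantified by luminescence.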
Integrin act MD – activators of alpha7 integrin expression for muscular dystrophy; alpha7betagal myoblasts, beta-gal FDG fluorescence, 48 h; Potency, µM (highest dose often 38.3 µM), without a hit: at the top dose activation, actives largely listed as activators; 0.064% of 350,000 active;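 further: potency means the concentration at half of the fitted maximal effect; 100% = response of the positive control SU9516; nearly all actives have a fitted effect of over 60% in size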
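Alpha7betagal+/- myoblasts (passage 13) were plated 16-24 hr, then exposed to compounds (1:260 dilution of DMSO stock) for 48 hours at 37C. After MPER lysis, β-galactosidase reporter activity was read as FDG fluorescence (ex 480/em 540) after 30 minutes.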
Gal4-VP16 FLuc – Gal4-VP16 reporter inhibition counter-screen; Drosophila S2 Gal4-VP16 UAS-luciferase, luminescence, 20 h; Potency, µM (top dose mostly 53.6 µM), for the others: at the highest dose activity, negative = inhibition, hits mostly inhibitors; 3.5% of 310,000 active; AID 2546;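 further: Gal4-VP16 expression switched on by copper sulfate through the metallothionein promoter; potency means the concentration at half of the fitted maximal effect; on the % scale 0 is the no-effect control and ±100 the full control effect; nearly all actives have a fitted effect of over 50% in size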
RORgamma inh – ROR gamma (mouse) transcription inhibition; Drosophila S2 Gal4-RORgamma UAS-luciferase reporter, 20 h; Potency, µM (highest dose often 53.6 µM), for inactives: top-dose activity change, negative = inhibition, actives largely listed as inhibitors; 5.4% of 310,000 active; P51450; further: potency means the concentration at half of the fitted maximal effect; on the % scale 0 is the no-effect control and ±100 the full control effect; nearly all actives have a fitted effect of over 60% in size
Target sequence (P51450 whole entry, looked up, the tested form may be a part): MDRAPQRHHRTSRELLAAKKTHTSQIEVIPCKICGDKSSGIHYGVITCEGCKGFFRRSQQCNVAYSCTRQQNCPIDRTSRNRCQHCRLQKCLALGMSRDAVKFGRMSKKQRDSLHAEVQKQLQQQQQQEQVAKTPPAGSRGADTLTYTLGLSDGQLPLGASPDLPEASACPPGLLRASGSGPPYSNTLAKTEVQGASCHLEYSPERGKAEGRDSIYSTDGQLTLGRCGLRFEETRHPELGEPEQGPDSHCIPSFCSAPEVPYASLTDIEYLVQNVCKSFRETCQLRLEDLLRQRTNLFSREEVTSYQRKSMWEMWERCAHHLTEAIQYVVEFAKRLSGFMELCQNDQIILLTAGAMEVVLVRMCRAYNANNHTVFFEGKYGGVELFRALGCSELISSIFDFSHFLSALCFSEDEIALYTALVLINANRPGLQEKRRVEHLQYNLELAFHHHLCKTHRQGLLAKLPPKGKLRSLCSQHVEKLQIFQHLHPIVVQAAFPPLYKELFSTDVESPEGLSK
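ROR gamma transcriptional activity was tracked as Gal4-UAS luciferase output in stably transfected Drosophila Schneider cells, with compound added 1 hr before 700 uM copper sulfate induction and a 20 hr ambient-temperature incubation.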
Starred values were filed as active, the others as inactive; ? = inconclusive; nt = no result given; [ ] = dose if it differs, or a comment. The sample as a whole holds a higher share of hits than the screen did. Unless noted, the call rests on the fitted dose curve; in most records, active means well fitted curve in the direction sought with a large enough effect; inconclusive means small, poorly fitted or top-dose-only effect, or another doubt; inactive means no such curve, though single readings can be large; an effect the other way counts as inactive or inconclusive.

SMILES | ERG-DNA inh | Giardia killer | Integrin act MD | Gal4-VP16 FLuc | RORgamma inh
COC(=O)Cc1ccc(NC(=O)c2ccccc2Cl)cc1 | -3% | 6 | 26% | -6%[10 µM] | -18%
Cc1ccc(NC(=O)C2CC(=O)N/C(=N/NC(=O)c3ccc(C)cc3)S2)cc1 (centres undefined) | 5% | 4 | 0% | 10µM* | 2.2µM*
CC1=NN(c2ccccc2)C(=O)/C1=C\C=C\c1ccccc1 | 3% | -15 | -69% | ? | 8.9µM*
O=C(/C=C/c1ccc(Cl)cc1)NC(=S)Nc1ccc(N2CCOCC2)c(Cl)c1 | 2% | -1 | -23% | 5.6µM* | ?
O=c1c2oc3ccccc3c2ncn1Cc1ccc(Br)cc1 | 3% | nt | nt | nt | nt
Cc1cc(/C=N/NC(=O)c2ccc(O)cc2)c(C)n1C1CC1 | -7% | 15 | 13% | ? | 13µM*
COC(=O)c1cc(Br)ccc1NC(=O)CCNC(=O)c1ccco1 | 9% | 9 | 26% | -9% | -3%
CCC1CN(C(=O)N2CCC(C(=O)NCCC3=CCCCC3)CC2)c2cc(C)ccc2O1 (centres undefined) | -1% | nt | nt | nt | nt
CC1=NN(c2ccc([N+](=O)[O-])cc2)C(=O)/C1=C\N(C)C | 5% | -6 | 14% | ? | 2%
CCOC(=O)c1c(-c2ccc(C)cc2)csc1NC(=S)NC(=O)c1ccccc1 | 0% | -14 | 21% | 2.8µM* | 3.2µM*
O=C(CCCn1c(=S)[nH]c2ccccc2c1=O)N1CCCCC1 | -2% | 19 | -8% | ? | ?
CCOC(=O)N1CCN(CC(=O)Nc2c(C(=O)OC)[nH]c3cc(C)ccc23)CC1 | 2% | 3 | -28% | -11% | 36%
CCCCN(C(=O)c1ccc(S(=O)(=O)N(C)c2ccccc2)cc1)c1c(N)n(CCC)c(=O)[nH]c1=O | 13% | -2 | 26% | nt | nt
C/C(CCN1CCCc2nc(C)c(C)cc21)=N\OC[C@@H](O)[C@@H]1O[C@@H]2OC(C)(C)O[C@@H]2[C@H]1O | nt | nt | nt | 1%[10 µM] | 7%[10 µM]
COc1ccc(-n2c(SCC(=O)NC3CCCCC3)nc3c([nH]c4ccccc43)c2=O)cc1 | 6% | nt | nt | nt | nt
COc1cccc(/C=N/NC(=O)C(C)n2nc(C)c([N+](=O)[O-])c2C)c1O (centres undefined) | 1% | -15 | -10% | 0.04µM* | 0.18µM*
O=C(CSC1=NCCS1)Nc1ccnc2ccccc12 | nt | -5 | -53% | 4µM* | -39%
O=[N+]([O-])c1cc2oc3c(c2c(C=NCc2ccncc2)c1O)CCCC3 | 1% | -17 | 9% | ? | 13µM*
N/C(=N\O)c1ccc([N+](=O)[O-])s1 | 0% | -88* | 8% | 7% | 1%
O=C(COc1ccccc1)Nc1nnc(-c2ccc(F)cc2)o1 | -14% | 11 | 17% | 6.3µM* | ?
Cc1ccc(C(=O)Nc2cccc(N3C(=O)C4CCC(C)CC4C3=O)c2)cc1 (centres undefined) | -1% | 4 | -6% | 1% | -19%
Cc1ccc(-n2nnc(-c3nc(-c4cccs4)no3)c2N)cc1C | -2% | nt | nt | nt | nt
O=C(COc1cccc(Cl)c1)NNC(=S)Nc1ccccc1 | -5% | 4 | 26% | 1µM* | 0.89µM*
NC[C@@H]1O[C@H](OC2[C@@H](CO)O[C@@H](OC3[C@H](O)[C@H](N)C[C@H](N)[C@H]3OC3O[C@H](CO)[C@@H](O)[C@H](O)[C@@H]3N)[C@H]2O)C(N)[C@H](O)[C@@H]1O (some centres undefined) | nt | nt | nt | -3% | 0%[10 µM]
CCCN1C2CCCC1CC(NC(=O)c1cccc([N+](=O)[O-])c1)C2 (centres undefined) | 0% | 16 | 10µM* | -1% | -13%
SMILES | ERG-DNA inh | Giardia killer | Integrin act MD | Gal4-VP16 FLuc | RORgamma inh
O=[N+]([O-])c1ccc(Sc2nnnn2-c2ccccc2)nc1 | 3% | -3 | -62% | ? | 3.5µM*
Cc1cccc(NC(=O)NNC(=O)c2c(Cl)c(C)nn2C)c1 | 1% | -11 | 6% | -15% | ?
CC(=O)Nc1ccc2nc(-c3ccccn3)[nH]c2c1 | -4% | -22 | -22% | -24% | 10µM*
Cc1cc(Nc2cccc(Cl)c2Cl)n2ncnc2n1 | -4% | 19 | 15% | ? | 13µM*
COc1ccc(CCNC(=O)c2oc3ccc(OC)cc3c2C)cc1 | 2% | -12 | 27% | -16% | 11µM*
Cn1c(=O)c2ccccc2n2c(=S)[nH]nc12 | -3% | -5 | -41% | -15% | ?
CCc1nc2ccccc2n1CC(O)COCC1CC=CCC1 (centres undefined) | -6% | -6 | -13% | 4% | -37%
Cc1ccccc1CSc1nc2cccnc2n1Cc1ccc(C(=O)NCCc2cccs2)cc1 | -2% | nt | nt | nt | nt
COc1ccc(C2CC(c3ccc(OC)cc3)n3nc(NC(=O)c4ccco4)nc3N2)cc1 (centres undefined) | 7% | -9 | 4% | 16µM* | 6.3µM*
CN(NS(C)(=O)=O)c1ncc(C(F)(F)F)cc1Cl | 5% | -5 | -7% | ? | 11µM*
Cc1cccnc1NC(=O)c1sc2ccccc2c1Cl | 3% | -9 | 6% | 8.9µM* | 8.9µM*
COc1cc(NC(=O)C2=C(C)Nc3nnnn3C2c2ccc(SC)cc2)c(OC)cc1Cl (centres undefined) | 3% | nt | nt | nt | nt
Cc1ccc(-c2nn(-c3ccccc3)cc2CNCc2ccccc2)cc1 | 19% | -29 | -71% | 14µM* | ?
CC(C)CC(=O)Nc1ccc(S(=O)(=O)Nc2cc3c(cc2N2CCOCC2)n(C)c(=O)c(=O)n3C)cc1 | 0% | nt | nt | nt | nt
CNC(=O)CSCc1c(Cl)cccc1Cl | nt | -7 | 1% | -6% | -20%
COc1cc(C(=O)N/N=C/c2sc(=O)n(-c3ccccc3)c2Cl)cc(OC)c1OC | 18% | 25 | -42% | ? | -20%
O=C(c1ccc(Br)cc1)N1CCN(CCc2ccncc2)CC1 | 2% | nt | nt | nt | nt
CCCc1c(C(=O)N/N=C/c2ccc(-c3ccccc3)cc2)nnn1-c1nonc1N | nt | nt | 1% | nt | nt
N#CC1=C(N)NC(=S)C(C(N)=O)C1c1ccc([N+](=O)[O-])cc1 (centres undefined) | 5% | 0 | 18% | 13µM* | ?
CC(C)(C)C1(O)CC(C(F)(F)F)=NN1C(=O)CCCc1ccccc1 (centres undefined) | 11% | -10 | 6% | -16% | 14%
